According to the OligoGym collection:

Target: TNPO2
Assay: pooled miR-30 sensor sort-seq; sequence = guide strand
Settings: shRNA
Note: reference of the scale not given here.

Row | Sequence | sensor-assay potency score (higher = more potent)
1 | TTTGAGTTTATCCTGCACGATG | -1.1
2 | TCATCTTCTGACTTGAGTCTGG | 0.0435
3 | TTGACACCGATCATCATGCAGA | -0.349
4 | TTTGAGCAGCTGCAGGACCTGC | -1.11
5 | TTGAAGAACTGCAGGAACTTGG | -0.371
6 | TTGTTCTTGAGGATGAGGCCAC | -0.289
7 | TGAGTCTTTGAGCAGCTGCAGG | -1.5
8 | TTTTCCAGCAGTGTCTTGGGTG | -0.0437
9 | TTCTCTAGAATTGCTGACCCAG | -0.678
10 | AATGTTGTTGAGACACTCCTGT | 0.856

Target: TOMM40L
Assay: as above
Settings: shRNA

Row | Sequence | sensor-assay potency score (higher = more potent)
11 | TTATACCATAGAACACATCCAC | -0.126
12 | TAAGAGGTAAAGAAGCTCCTTC | 0.51
13 | TACCAAATCCAGCACATCCAGG | -1.16
14 | TAGACGGTGCAGCTCATCGAAG | -1.14
15 | TGTGGTAGTAACTTGCATGGGC | 1.17
16 | TATACCATAGAACACATCCACC | -1.17
17 | TCTGATAGTCTGTCATACCAGA | -0.753
18 | TTACTATCCACCAAGCCTCTAA | -0.326
19 | TTTCTCTAATGTTCAGACCTGG | -0.359
20 | TACATCTTTGCATAGACGGTGC | 0.000587
21 | TTTGGAACCTCTGATAGTCTGT | 0.397
22 | TAGTCTGTCATACCAGAGCATG | -1.7

Target: TOP1MT
Assay: as above
Settings: shRNA

Row | Sequence | sensor-assay potency score (higher = more potent)
23 | TTGTTGTGTATTCATGATCTAA | -0.885
24 | TTTGCCTGGATCTTCGTCTGGA | 0.141
25 | TTTTGCTGTAGATCTTCTCCAC | 0.12
26 | TATTCATGATCTAACATCCTCC | 0.13
27 | TTGTTCTCCTCCTTGTCCGTGG | -0.327
28 | TTCTGAACGCTCTCGGTCCAAG | -1.34
29 | TTGTCCACAAAGTATCTGTGGA | 0.0397
30 | TTTTTCTTGGTGACCATCTAAA | -1.15
31 | TTGTAGGTCCGGAACACCTTGG | -0.571
32 | TTCTTCTCCAGGACACTCCTGG | 0.134
33 | TCATTGAAGAAGTTCTTCCGGA | 0.332
34 | TGTAGGATAAGATCTTAGCTGC | 0.167

Target: TP53I13
Assay: as above
Settings: shRNA

Row | Sequence | sensor-assay potency score (higher = more potent)
35 | TTCAGCACAGCAGCCACTGTGT | -0.771
36 | TGAGCCTCTGTCCTGGAGCTGG | -1.27
37 | TTGGTGACACCTGCGGAGGCAG | -1.23
38 | TAGAGGAAGGTGACATCCTCAG | -0.655
39 | TTGGCCTTCAAGCTCCCTGGGG | -0.75
